The campaign covered roughly 320,000 compounds. About 2,100 (0.66%) were called active. About 53% were inconclusive and are not listed. The sample holds actives, similar compounds and a random draw of the others, so the mix is not that of the screen. Calls follow the shape of the dose curve; as a rule, active = well fitted inhibition curve with a large enough effect in the signal ratio, with a control signal flat (not every such curve was filed as active); inconclusive = small, poorly fitted or top-dose-only effect, or effect the other way, or a change in a side signal; inactive = flat fitted curve, though single readings scatter; the % refers to the signal ratio.
assay: qHTS Assay for Lipid Storage Modulators in Drosophila S3 Cells; settings: BODIPY lipid droplet fluorescence, 18-24 h, cells fed with added oleic acid; cell number change: measured here: cell count max response; series mostly up to 46.1 µM; lipid storage change, negative = inhibition: at the top concentration;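 as to cell number change: cells counted by Cell Tracker Red CMTPX staining in the red channel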; as to lipid storage change, negative = inhibition: % is scaled to controls: 0 for no effect and ±100 for the full control effect
Summary of the method: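 Laser-scanning cytometry quantifies lipid droplet accumulation (500–530 nm total intensity; droplet/cell object ratio) in oleic acid-fed (400 uM added) Drosophila S3 cells treated with a concentration series. 20 uM Triacsin C defined 100% inhibition.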
Potency is read from the fitted curve at half-maximal effect.

Structure (SMILES) | lipid storage change, negative = inhibition | cell number change | Potency | outcome
O=C1[C@@H]2[C@H](C(=O)N1n1cnnc1)[C@H]1C=C[C@@H]2C1 | 6.88% (inactive) | 1.74% |  | 
COc1ccc(/C=C/c2cc(C(F)(F)F)[nH]c(=O)n2)cc1OC | -12.5% (inactive) | 7.45% |  | 
COc1ccc(Cn2nnc3c(=O)[nH]c(C4CCN(S(=O)(=O)c5ccc(C)cc5)CC4)nc32)cc1 |  | -52.1% | 13 µM (active) | 
O=C(NCc1n[nH]c(=S)n1-c1ccccc1)c1ccc(S(=O)(=O)N2CCCCC2)cc1 | -0.121% (inactive) |  |  | 
COC(=O)[C@@]12CCCCN1[C@H](c1ccc(SC3CCCCC3)cc1)[C@H]1C(=O)N(C)C(=O)[C@H]12 |  |  |  | inactive
O=C(Nc1ccccc1NC(=O)c1ccco1)c1ccco1 | 5.64% (inactive) | -11% |  | 
CNC(=O)C1CCC(=O)N1Cc1ccccc1Cl (configuration not stated) |  | -10.4% | 29.1 µM (active) | 
O=C(O)c1ccc(N/N=C/c2cn(Cc3ccc(F)cc3)c3ccccc23)cc1 | 7.6% (inactive) | 0.719% |  | 
COc1cc(NC(=O)COc2ccccc2Cl)ccc1NC(=O)c1cccs1 |  |  | 4.61 µM (active) | 
CSC(=NC1CCCCC1)NS(=O)(=O)c1ccccc1 | -23.2% (inactive) |  |  | 
CCOc1ccccc1C(=O)N[C@H](C(=O)OCc1cc(=O)oc2cc(C)ccc12)C(C)C | 21.6% (inactive) | 1.89% |  | 
CCCNC(=O)Cn1cnc2sc(C(=O)N3CCN(Cc4ccc5c(c4)OCO5)CC3)c(C)c2c1=O | 5.05% (inactive) | 8.92% |  | 
O=C(N/N=C1\CCCCc2ccccc21)c1ccccn1 | 4.38% (inactive) | 8.38% |  | 
CCc1ccc(NC(=O)C/C(C)=N/NC(=O)OCc2ccc(OC)cc2)cc1 | 4.54% (inactive) | 1.96% |  | 
COc1ccccc1CN1CCSCC1 |  | -20% | 23.1 µM (active) | 
Cc1csc(NC(=O)CSc2ncnc3ccccc23)n1 | 25.2% (inactive) | -0.862% |  | 
O=C(NC(=S)NCc1cccnc1)c1cc2ccccc2o1 | 4.99% (inactive) | -19.5% |  | 
COc1ccc(C2=NCCn3nc4cc(OC)ccc4c32)cc1 | 3.18% (inactive) | -20.7% |  | 
Cc1ccnc(NC(=O)/C=C/c2cccs2)c1 |  | -3.66% |  | inactive
COc1ccc(N2C(=S)NC3CS(=O)(=O)CC32)cc1 (configuration not stated) | 4.54% (inactive) | 0.125% |  | 
CCC(=O)Nc1ccc(NC(=O)CSc2nnc(-c3ccco3)n2C)cc1 | -25.5% (inactive) | 8.55% |  | 
O=C(Nc1nccs1)c1ccccc1Br | 8.98% (inactive) | 3.63% |  | 
COc1cc(NC2CCCCC2O)c2nc(-c3ccc(Cl)cc3)ccc2c1 (configuration not stated) |  | -29.8% | 14.6 µM (active) | 
N#Cc1cn(Cc2ccccc2)c(=O)[nH]c1=O | -14.4% (inactive) | 17.6% |  | 

Structure (SMILES) | lipid storage change, negative = inhibition | cell number change | Potency | outcome
C/C(=C\C=C(C#N)C#N)c1cc(C#N)c(N)o1 |  | -22.3% | 16.4 µM (active) | 
CCNC(=S)NNC(=O)c1ccc(=O)n(Cc2ccccc2)c1 | 12.6% (inactive) | 8.31% |  | 
Cc1ccc(CC(CC(=O)NCCc2ccc3c(c2)OCO3)C(=O)O)cc1 (configuration not stated) | -23.3% (inactive) |  |  | 
C=CCN(C(=O)c1csnn1)C(C(=O)NC1CCCC1)c1c(F)cccc1Cl (configuration not stated) |  | 0.427% | 9.2 µM (active) | 
Cc1cc(-c2ccc(Cl)cc2Cl)c(C#N)c(=O)[nH]1 |  |  |  | inactive
Cc1ccc(N(C(C)C(=O)O)S(=O)(=O)c2c(C)n[nH]c2C)cc1 (configuration not stated) | 14.2% (inactive) | 2.85% |  | 
Cc1cc(Cl)ccc1NC(=S)NCCCN1CCCC1=O | 18.7% (inactive) | 7.04% |  | 
COc1ccc(-c2cc(C(=O)N3CC4(C)CC3CC(C)(C)C4)no2)cc1OC (configuration not stated) | 20.3% (inactive) | -3.22% |  | 
COc1ccc(N(C)S(=O)(=O)c2cccc(C(=O)Nc3nc(C)c(C(C)=O)s3)c2)cc1 |  |  | 1.16 µM (active) | 
C[C@H](NC(=O)c1nc[nH]c1C(=O)NCc1ccccc1)C(=O)OC(C)(C)C | -10.5% (inactive) | -10.1% |  | 
COc1ccc(C2CC(O)(c3ccccc3)Oc3cc(OC)cc(OC)c32)cc1 (configuration not stated) |  | -14.8% |  | inactive
O=C1CCCN1CCCNS(=O)(=O)c1ccc(Cl)c(C(=O)N2CCOCC2)c1 |  | -15.3% | 23.1 µM (active) | 
CC(C)(C)c1cc(C(=S)N2CCN(CCO)CC2)cc(C(C)(C)C)c1O |  |  |  | inactive
COc1ccc(C(=O)NN)cc1 | 1.51% (inactive) | 15% |  | 
CC1CN(c2nc3ccccc3nc2SCC(=O)Nc2ccc(F)cc2)CC(C)O1 (configuration not stated) |  | 22.5% | 20.6 µM (active) | 
c1ccc(-c2csc3ncnc(NCc4ccccn4)c23)cc1 | -14.3% (inactive) | -13.1% |  | 
O=C(CCC1CCCC1)Nc1ccccc1-c1ccccc1 | 4.16% (inactive) | -0.161% |  | 
CCOc1ccc(N(CC(=O)N2CCCCCC2)S(C)(=O)=O)cc1 |  |  |  | inactive
CCOC(=O)N1CCN(CC(O)COc2c(C)cc(C)cc2C)CC1 (configuration not stated) |  | 5% |  | inactive
Cc1cc(C)cc(OCCCCn2cncn2)c1 | 15.5% (inactive) | 7.77% |  | 
Cc1ccc(S(N)(=O)=O)c(C)c1-n1cnnn1 | 3.06% (inactive) | 3.24% |  | 
NNC(=O)c1cc(C2CC2)nc2ccc(Br)cc12 | 0.205% (inactive) | -5.67% |  | 
CCCNc1nc(N)nc(-c2cc(Cl)ccc2OC)n1 | 5.2% (inactive) | 5.2% |  | 
CCOC(=O)c1c(NC(=O)COC(=O)Cn2c(C(F)(F)F)nc3ccccc32)sc(C)c1C | 0.975% (inactive) | 2.48% |  | 
